Reference: article PMC7826789 (International Journal of Molecular Sciences, 2021)

Test system: STK17A

Question: How did the Kinases covered turn out when `CNc1nc(-c2ccc3c(N)n[nH]c3c2)cc(N2C[C@@H](C(=O)Nc3ccccc3)CC[C@H]2C)n1` [GSK2298859] was run?
Answer: The Kinases covered was “STK17A”.

Question: Which Kinases covered does the source give for `C[C@@H]1CCNC(=O)c2cc3ccc(C(=O)Nc4nc5ccccc5n4CCCN(C)C)cc3n21` [BI00645435] here?
Answer: The Kinases covered was “STK17A”.

Question: Which Kinases covered does the source give for `C[C@H]1CC[C@@H](C(=O)Nc2ccccc2)CN1c1cc(-c2ccc3c(N)n[nH]c3c2)nc(N)n1` [GSK2283293] here?
Answer: The Kinases covered was “STK17A”.

Question: For `CC(C)c1cc(-c2ccc3c(N)n[nH]c3c2)nc(N)n1` [GSK2250882], which Kinases covered is on record?
Answer: Its Kinases covered is “STK17A”.
